Experiment in all cases: DAPPL (digital affinity profiling via proximity ligation, sequencing); 10 mM Tris-HCl pH 7.5, 50 mM NaCl, 1 mM DTT, 4% glycerol, room temperature, 30 min; GST-TFs on glutathione beads, 16-mer random dsDNA library, 0.1% formaldehyde crosslink after washing; high values mean tight binding
The target in one assay is T1, FLI1 (Homo sapiens, UniProt Q01543 1-452).
T1 sequence: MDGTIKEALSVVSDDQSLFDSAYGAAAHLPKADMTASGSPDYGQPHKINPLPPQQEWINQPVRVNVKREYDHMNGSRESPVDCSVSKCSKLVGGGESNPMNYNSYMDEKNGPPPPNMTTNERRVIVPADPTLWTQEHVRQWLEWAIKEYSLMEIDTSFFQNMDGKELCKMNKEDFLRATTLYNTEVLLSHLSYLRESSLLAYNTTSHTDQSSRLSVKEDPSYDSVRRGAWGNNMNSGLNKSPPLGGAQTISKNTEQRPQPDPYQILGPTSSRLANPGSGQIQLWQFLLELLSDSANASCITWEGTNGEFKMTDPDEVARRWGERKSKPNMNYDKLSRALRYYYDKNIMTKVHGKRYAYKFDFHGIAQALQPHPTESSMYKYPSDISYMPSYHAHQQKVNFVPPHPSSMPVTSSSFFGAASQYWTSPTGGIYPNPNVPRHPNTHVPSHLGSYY
To be noted: protein: recombinant; tags: N-terminal GST; dsDNA, one strand shown. In short, it runs like this: (§1)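 After expression in yeast as GST fusions, human transcription factors were bound to glutathione beads, DNA-barcoded and mixed with a tag-only sample. The pools were incubated with 200 nmole of a 16-mer random double-stranded DNA library in Tris/NaCl/DTT/glycerol buffer (30 min, room temperature), washed and crosslinked with 0.1% formaldehyde. Proximity ligation with BsaI/T4 ligase ran for 1 h at 37 °C, before PCR amplification and sequencing on an Illumina NextSeq500. Binding signal is a hexamer's read frequency for a factor divided by its frequency for the tag-only sample.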

The target in the next assay is T2, ELK1 (Homo sapiens, UniProt P19419 1-428).
T2 sequence: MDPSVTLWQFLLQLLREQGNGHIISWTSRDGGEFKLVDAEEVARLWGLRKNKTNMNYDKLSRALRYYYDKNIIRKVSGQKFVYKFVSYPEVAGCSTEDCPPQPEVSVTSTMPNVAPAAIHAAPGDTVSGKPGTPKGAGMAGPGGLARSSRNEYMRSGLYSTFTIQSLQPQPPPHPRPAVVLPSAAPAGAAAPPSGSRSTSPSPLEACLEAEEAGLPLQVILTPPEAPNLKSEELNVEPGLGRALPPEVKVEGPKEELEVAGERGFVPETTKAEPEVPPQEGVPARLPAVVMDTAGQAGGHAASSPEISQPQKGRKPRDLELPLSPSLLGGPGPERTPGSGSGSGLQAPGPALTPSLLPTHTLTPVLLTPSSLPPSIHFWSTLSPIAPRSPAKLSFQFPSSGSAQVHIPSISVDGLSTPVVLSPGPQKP
To be noted: protein: recombinant; tags: N-terminal GST; dsDNA, one strand shown. In outline: as §1

The target in the next assay is T3, GABPA (Homo sapiens, UniProt Q06546 1-454).
T3 sequence: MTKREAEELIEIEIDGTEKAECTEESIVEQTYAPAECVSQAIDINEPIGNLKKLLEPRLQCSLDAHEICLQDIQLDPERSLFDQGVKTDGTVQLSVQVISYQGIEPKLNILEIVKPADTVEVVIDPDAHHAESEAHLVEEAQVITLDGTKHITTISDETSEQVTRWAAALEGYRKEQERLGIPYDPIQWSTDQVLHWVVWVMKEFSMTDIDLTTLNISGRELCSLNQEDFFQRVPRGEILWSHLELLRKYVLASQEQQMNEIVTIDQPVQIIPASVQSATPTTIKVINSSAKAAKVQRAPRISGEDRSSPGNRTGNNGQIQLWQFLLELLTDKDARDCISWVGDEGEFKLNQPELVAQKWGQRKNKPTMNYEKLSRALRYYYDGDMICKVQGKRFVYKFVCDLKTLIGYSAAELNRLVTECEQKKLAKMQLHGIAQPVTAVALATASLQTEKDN
The following applies: protein: recombinant; tags: N-terminal GST; dsDNA, one strand shown. In short, it runs like this:
as §1

In a further assay the target is T4, ERG (Homo sapiens, UniProt P11308 1-479).
T4 sequence: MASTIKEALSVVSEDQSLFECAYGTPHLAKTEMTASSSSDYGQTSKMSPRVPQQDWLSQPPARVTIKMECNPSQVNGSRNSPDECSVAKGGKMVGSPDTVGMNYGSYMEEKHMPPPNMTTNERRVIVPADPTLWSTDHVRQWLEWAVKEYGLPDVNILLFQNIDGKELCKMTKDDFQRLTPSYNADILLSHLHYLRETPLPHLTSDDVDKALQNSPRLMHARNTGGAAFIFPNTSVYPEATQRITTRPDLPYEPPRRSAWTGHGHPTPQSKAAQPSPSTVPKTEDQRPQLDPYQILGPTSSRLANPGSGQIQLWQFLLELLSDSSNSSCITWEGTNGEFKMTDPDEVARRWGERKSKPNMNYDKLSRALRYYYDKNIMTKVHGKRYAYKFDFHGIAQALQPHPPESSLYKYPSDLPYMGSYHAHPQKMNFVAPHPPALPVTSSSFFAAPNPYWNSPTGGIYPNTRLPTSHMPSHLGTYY
To be noted: protein: recombinant; tags: N-terminal GST; dsDNA, one strand shown. In short, it runs like this: as §1

Another assay has as its target ELF1 (Homo sapiens, UniProt P32519 1-619). The following applies: protein: recombinant; tags: N-terminal GST; dsDNA, one strand shown. In short, it runs like this: as §1
Another assay deals with T5, EHF (Homo sapiens, UniProt Q9NZC4 1-300).
T5 sequence: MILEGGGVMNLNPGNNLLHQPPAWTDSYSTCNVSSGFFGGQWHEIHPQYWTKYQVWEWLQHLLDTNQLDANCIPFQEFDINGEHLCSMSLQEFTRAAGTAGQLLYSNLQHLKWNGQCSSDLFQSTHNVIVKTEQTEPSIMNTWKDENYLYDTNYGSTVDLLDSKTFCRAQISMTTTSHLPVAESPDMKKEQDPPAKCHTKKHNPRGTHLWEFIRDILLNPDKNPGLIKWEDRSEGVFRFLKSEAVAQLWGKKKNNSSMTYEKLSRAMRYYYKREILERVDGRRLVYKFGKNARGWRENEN
The following applies: protein: recombinant; tags: N-terminal GST; dsDNA, one strand shown. In short, it runs like this: as §1

Another assay deals with SPI1 (Homo sapiens, UniProt P17947 1-270). To be noted: protein: recombinant; tags: N-terminal GST; dsDNA, one strand shown. In short, it runs like this:
as §1

A further assay addresses SPIB (Homo sapiens, UniProt Q01892 1-262). To be noted: protein: recombinant; tags: N-terminal GST; dsDNA, one strand shown. In outline:
as §1

The target of another assay is T6, ELK3 (Homo sapiens, UniProt P41970 1-407).
T6 sequence: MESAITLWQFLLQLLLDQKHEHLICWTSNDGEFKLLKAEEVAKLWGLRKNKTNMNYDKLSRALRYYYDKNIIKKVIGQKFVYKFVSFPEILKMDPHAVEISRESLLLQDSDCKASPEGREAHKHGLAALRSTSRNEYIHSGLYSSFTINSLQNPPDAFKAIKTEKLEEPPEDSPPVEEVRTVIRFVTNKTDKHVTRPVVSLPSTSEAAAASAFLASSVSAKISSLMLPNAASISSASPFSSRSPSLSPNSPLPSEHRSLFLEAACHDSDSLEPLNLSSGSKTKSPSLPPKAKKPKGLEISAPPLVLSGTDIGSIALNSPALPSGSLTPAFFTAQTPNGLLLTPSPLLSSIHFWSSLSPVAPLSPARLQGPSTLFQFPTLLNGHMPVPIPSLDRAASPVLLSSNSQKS
The following applies: protein: recombinant; tags: N-terminal GST; dsDNA, one strand shown. In outline:
as §1

Another assay concerns the target T7, FEV (Homo sapiens, UniProt Q99581 1-238).
T7 sequence: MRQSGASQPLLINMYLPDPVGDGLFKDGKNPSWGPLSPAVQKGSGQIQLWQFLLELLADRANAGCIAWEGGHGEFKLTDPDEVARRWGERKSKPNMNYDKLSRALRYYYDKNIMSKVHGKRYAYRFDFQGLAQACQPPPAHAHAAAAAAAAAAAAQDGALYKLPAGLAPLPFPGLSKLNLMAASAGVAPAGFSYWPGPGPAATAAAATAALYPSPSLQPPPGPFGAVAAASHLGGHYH
To be noted: protein: recombinant; tags: N-terminal GST; dsDNA, one strand shown. In outline: as §1

Another assay has as its target ETV5 (Homo sapiens, UniProt P41161 1-510). To be noted: protein: recombinant; tags: N-terminal GST; dsDNA, one strand shown. In outline:
as §1

The target in another assay is HSF1 (Homo sapiens, UniProt Q00613 1-529). The following applies: protein: recombinant; tags: N-terminal GST; chain copies: 3; dsDNA, one strand shown. In short, it runs like this: as §1
HSF1, sequence (Q00613 whole entry): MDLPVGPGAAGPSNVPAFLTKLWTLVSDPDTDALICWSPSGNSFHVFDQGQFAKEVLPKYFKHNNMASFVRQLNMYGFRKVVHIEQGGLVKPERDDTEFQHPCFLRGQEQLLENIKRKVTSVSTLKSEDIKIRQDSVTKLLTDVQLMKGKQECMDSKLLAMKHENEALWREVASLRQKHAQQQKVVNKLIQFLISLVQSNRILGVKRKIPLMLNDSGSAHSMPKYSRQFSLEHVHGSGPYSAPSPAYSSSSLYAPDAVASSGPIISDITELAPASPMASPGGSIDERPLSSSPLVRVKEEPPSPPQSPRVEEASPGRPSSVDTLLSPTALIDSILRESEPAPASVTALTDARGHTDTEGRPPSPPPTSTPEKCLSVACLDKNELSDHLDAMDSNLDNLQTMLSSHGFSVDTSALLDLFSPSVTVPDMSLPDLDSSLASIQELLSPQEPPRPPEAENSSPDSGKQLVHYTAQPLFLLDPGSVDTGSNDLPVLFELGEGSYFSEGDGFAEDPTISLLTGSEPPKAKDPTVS
The next assay deals with T8, SPIC (Homo sapiens, UniProt Q8N5J4 1-248).
T8 sequence: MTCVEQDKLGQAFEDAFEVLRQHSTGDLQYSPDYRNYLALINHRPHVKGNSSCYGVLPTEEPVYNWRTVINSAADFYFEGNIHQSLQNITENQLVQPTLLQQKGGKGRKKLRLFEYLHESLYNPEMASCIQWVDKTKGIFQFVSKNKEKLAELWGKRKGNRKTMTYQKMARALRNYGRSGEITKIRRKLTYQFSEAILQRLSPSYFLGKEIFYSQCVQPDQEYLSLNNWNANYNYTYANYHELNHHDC
The following applies: protein: recombinant; tags: N-terminal GST; dsDNA, one strand shown. In short, it runs like this:
as §1

For another assay, the target named is ELF4 (Homo sapiens, UniProt Q99607 1-663). The following applies: protein: recombinant; tags: N-terminal GST; dsDNA, one strand shown. In outline: as §1
ELF4, sequence (Q99607 whole entry): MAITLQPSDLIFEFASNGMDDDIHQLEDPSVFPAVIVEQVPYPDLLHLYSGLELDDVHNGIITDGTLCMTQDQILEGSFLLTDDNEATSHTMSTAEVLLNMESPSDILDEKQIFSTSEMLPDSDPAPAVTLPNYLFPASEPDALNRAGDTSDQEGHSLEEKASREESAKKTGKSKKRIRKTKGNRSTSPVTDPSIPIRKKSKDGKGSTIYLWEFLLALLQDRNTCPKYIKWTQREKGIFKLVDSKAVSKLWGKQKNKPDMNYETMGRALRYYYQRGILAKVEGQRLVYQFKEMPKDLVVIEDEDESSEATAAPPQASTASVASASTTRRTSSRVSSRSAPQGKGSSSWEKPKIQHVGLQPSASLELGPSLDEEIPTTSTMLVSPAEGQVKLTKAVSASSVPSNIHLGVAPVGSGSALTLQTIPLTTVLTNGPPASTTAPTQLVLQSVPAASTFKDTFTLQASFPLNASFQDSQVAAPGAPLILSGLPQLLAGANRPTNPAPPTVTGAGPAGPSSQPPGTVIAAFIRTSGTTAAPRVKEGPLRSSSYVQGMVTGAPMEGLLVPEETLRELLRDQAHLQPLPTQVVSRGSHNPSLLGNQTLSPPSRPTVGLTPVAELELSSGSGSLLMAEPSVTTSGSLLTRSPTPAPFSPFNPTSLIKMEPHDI
The target in another assay is T9, ELK4 (Homo sapiens, UniProt P28324-2 1-405).
T9 sequence: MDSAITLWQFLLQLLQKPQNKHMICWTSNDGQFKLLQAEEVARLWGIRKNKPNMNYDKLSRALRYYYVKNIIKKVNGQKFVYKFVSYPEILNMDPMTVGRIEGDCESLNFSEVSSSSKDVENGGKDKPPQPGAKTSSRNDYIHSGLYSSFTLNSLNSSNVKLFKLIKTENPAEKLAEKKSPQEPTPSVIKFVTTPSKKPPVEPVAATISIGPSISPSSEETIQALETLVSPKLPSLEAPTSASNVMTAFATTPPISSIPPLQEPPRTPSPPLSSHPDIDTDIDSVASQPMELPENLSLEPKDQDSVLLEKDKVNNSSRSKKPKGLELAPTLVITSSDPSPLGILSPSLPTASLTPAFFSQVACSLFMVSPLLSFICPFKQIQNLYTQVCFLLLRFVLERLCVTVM
The following applies: protein: recombinant; tags: N-terminal GST; dsDNA, one strand shown. In outline:
as §1

The target of the next assay is T10, ETV2 (Homo sapiens, UniProt O00321 1-342).
T10 sequence: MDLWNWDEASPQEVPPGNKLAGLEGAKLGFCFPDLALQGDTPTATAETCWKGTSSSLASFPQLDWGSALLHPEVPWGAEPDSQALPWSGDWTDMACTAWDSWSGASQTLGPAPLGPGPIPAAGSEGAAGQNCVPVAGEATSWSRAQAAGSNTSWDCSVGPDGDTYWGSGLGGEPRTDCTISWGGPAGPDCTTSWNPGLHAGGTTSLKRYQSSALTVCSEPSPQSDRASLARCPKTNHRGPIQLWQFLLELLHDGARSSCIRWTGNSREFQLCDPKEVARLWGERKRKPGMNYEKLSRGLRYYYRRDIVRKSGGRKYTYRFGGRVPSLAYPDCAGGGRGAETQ
The following applies: protein: recombinant; tags: N-terminal GST; dsDNA, one strand shown. In outline: as §1

The next assay deals with T11, ELF3 (Homo sapiens, UniProt P78545 1-371).
T11 sequence: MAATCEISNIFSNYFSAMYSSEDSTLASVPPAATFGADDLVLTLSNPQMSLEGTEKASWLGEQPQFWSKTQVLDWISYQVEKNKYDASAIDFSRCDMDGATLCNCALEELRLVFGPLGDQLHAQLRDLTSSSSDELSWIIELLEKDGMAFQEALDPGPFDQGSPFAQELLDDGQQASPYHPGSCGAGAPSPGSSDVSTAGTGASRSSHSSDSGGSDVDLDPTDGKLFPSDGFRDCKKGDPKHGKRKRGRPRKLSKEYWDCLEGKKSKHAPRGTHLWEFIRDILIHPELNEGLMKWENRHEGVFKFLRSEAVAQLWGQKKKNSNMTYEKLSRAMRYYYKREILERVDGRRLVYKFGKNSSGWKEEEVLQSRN
To be noted: protein: recombinant; tags: N-terminal GST; dsDNA, one strand shown. In outline: as §1

The next assay has as its target CRX (Homo sapiens, UniProt O43186 1-299). The following applies: protein: recombinant; tags: N-terminal GST; dsDNA, one strand shown. In outline:
as §1

The next assay has as its target ETV1 (Homo sapiens, UniProt P50549 1-477). The following applies: protein: recombinant; tags: N-terminal GST; dsDNA, one strand shown. In short, it runs like this: as §1

From publication PMC7862700, “An all-to-all approach to the identification of sequence-specific readers for epigenetic DNA modifications on cytosine” come the findings set out here.

CRX, sequence (O43186 whole entry): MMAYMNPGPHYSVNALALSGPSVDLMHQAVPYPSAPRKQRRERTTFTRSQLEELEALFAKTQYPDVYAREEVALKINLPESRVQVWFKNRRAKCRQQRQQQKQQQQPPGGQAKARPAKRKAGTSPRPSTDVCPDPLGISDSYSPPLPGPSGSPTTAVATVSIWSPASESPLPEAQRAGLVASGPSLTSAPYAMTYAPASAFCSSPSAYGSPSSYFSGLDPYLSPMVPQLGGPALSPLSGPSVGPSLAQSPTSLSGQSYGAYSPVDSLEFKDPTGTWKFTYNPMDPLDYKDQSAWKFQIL
SPIB, sequence (Q01892 whole entry): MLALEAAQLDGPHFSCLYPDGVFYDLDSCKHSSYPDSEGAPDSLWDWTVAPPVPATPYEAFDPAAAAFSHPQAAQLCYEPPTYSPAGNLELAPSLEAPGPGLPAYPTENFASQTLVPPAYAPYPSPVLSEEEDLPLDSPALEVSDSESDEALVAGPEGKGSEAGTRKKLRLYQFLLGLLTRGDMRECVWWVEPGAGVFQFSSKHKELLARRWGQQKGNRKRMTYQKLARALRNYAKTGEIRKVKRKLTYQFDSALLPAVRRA
ETV1, sequence (P50549 whole entry): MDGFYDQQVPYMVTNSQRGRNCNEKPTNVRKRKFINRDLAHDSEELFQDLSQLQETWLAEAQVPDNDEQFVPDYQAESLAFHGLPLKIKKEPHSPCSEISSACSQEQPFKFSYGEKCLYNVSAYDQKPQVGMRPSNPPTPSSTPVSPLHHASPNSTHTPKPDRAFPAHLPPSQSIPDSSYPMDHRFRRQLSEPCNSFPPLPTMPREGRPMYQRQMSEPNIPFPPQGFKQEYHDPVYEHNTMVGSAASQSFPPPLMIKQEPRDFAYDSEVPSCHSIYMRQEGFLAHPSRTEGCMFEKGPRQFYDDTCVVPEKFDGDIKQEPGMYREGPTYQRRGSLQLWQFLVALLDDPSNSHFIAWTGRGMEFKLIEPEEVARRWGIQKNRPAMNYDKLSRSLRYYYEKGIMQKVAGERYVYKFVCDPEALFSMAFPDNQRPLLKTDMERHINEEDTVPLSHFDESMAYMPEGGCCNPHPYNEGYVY
ETV5, sequence (P41161 whole entry): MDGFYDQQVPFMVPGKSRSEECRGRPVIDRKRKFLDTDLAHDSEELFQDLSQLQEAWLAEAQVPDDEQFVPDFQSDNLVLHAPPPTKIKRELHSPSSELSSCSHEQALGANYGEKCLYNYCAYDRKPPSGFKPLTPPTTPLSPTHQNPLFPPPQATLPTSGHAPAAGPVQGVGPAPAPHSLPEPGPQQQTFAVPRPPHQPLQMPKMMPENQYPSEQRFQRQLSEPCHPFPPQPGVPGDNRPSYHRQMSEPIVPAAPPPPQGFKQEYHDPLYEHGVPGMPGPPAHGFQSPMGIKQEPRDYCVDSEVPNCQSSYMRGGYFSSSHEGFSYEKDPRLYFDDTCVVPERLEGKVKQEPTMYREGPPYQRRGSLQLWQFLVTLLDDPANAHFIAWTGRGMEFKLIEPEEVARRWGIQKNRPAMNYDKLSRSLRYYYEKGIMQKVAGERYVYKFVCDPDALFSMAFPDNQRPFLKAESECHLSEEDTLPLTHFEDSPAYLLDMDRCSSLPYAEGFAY
ELF1, sequence (P32519 whole entry): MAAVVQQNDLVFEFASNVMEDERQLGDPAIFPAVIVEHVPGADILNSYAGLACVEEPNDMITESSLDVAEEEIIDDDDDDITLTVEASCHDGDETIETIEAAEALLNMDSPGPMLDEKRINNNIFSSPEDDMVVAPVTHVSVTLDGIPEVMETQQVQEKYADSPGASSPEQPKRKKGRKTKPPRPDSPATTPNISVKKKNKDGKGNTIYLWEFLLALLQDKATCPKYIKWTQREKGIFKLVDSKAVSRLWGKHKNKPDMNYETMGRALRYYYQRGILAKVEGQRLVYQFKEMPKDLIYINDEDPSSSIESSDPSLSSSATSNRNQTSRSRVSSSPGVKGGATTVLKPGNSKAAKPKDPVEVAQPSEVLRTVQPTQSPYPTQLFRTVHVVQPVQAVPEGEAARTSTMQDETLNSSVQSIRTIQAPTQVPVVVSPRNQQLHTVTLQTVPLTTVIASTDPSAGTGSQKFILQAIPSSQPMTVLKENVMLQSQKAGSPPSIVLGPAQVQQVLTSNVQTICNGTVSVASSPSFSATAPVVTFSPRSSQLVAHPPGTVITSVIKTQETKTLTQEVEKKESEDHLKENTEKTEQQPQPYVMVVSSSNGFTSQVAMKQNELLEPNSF

As for TTAAGT, the binding signal was 1.06 fold enrichment (6-mer frequency, TF over GST control) with FLI1; 1.3 fold enrichment (6-mer frequency, TF over GST control) with ELK1; 1.16 fold enrichment (6-mer frequency, TF over GST control) with GABPA; 1.17 fold enrichment (6-mer frequency, TF over GST control) with ERG; 1.19 fold enrichment (6-mer frequency, TF over GST control) in the assay with ELF1; 1.15 fold enrichment (6-mer frequency, TF over GST control) with EHF. The binding signal is 1.06 fold enrichment (6-mer frequency, TF over GST control) with SPI1; 1.2 fold enrichment (6-mer frequency, TF over GST control) with SPIB; 1.23 fold enrichment (6-mer frequency, TF over GST control) with ELK3; 1.11 fold enrichment (6-mer frequency, TF over GST control) with FEV; 1.15 fold enrichment (6-mer frequency, TF over GST control) in the assay with ETV5; 2 fold enrichment (6-mer frequency, TF over GST control) with HSF1. In addition, the binding signal was 1.25 fold enrichment (6-mer frequency, TF over GST control) in the assay with SPIC; 1.16 fold enrichment (6-mer frequency, TF over GST control) with ELF4; 1.03 fold enrichment (6-mer frequency, TF over GST control) in the assay with ELK4; 1.14 fold enrichment (6-mer frequency, TF over GST control) with ETV2; 1.26 fold enrichment (6-mer frequency, TF over GST control) with ELF3; 3.27 fold enrichment (6-mer frequency, TF over GST control) with CRX. For the same sequence, in the assay with ETV1, the binding signal is 1.16 fold enrichment (6-mer frequency, TF over GST control).
